Assay outcomes from PubChem.
Most compounds without a hit are left out; they make up all but 21% or so of the library.
NS1 function inh – influenza NS1 inhibition. Potency, µM (top dose mostly 46.1 µM), without a hit: top-dose activity, positive = more growth. 0.4% of 270,000 active. AID 2326; calls by dose curve; also: potency is read from the fitted curve at half-maximal effect; actives are rising curves; nearly all actives have a fitted effect of over 50% in size
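A cell-based growth assay was used: compounds that relieve NS1-induced slow growth of budding yeast raise OD600. Assay medium was yeast nitrogen base with ammonium sulphate and -URA supplement, pH 6.0, with 2% galactose.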
Shiga toxin inh – inhibitors of Shiga toxin in Vero cells; Vero cells, Shiga toxin protein synthesis inhibition reporter; inhibition, % at 38.7 µM; 9.2% of 290,000 active; AID 2315; in the data active = inhibition mostly above about 28%, no sharp cut-off; inactive = mostly below about 43%; also: 0% is about no effect
Pf growth 48h – P. falciparum growth inhibition at 48 hours (one generation) | P. falciparum luciferase growth in erythrocytes, 48 h | Potency, µM (top dose mostly 28.7 µM), inactives show at the top dose activity change, negative = inhibition, most hits filed as inhibitors | 5.9% of 310,000 active; also: potency is read from the fitted curve at half-maximal effect; % is scaled to controls: 0 for no effect and ±100 for the full control effect
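Read-out is firefly luciferase luminescence from an integrated reporter in P. falciparum, so falling signal marks reduced parasite growth. Infected erythrocytes were at 2% hematocrit and 0.1% parasitemia (final) in Albumax-supplemented RPMI 1640.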
Pf growth 96h – P. falciparum growth inhibition at 96 hours; P. falciparum luciferase reporter growth, 96 h; Potency, µM (doses to about 28.7 µM), without a hit: top-dose activity change, negative = inhibition, actives largely listed as inhibitors; 6.9% of 320,000 active; AID 504834; also: potency is read from the fitted curve at half-maximal effect; % is scaled to controls: 0 for no effect and ±100 for the full control effect
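Luminescence readout: decreased luciferase signal marks inhibited growth of reporter-expressing P. falciparum in infected red cells (2% hematocrit, 0.05% parasitemia final), exposed to compound two generations (96 h, 37 C, 5% CO2).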
Cycloheximide cs – affects cycloheximide protein synthesis inhibition readout, counter-screen; cell reporter, cycloheximide protein synthesis inhibition counterscreen; max response, %; 12% of 300,000 active; in the data active = max response mostly above about 13%, no sharp cut-off; inactive = mostly below about 14%; also: read at 38.3 µM for the half of the compounds with a filed dose; 0% is about no effect
Numbers without * were called inactive; u = inconclusive; x = no result shown; + = active, no number. Unless noted, calls follow the shape of the dose curve; as a rule, active = well fitted inhibition curve with a large enough effect; inconclusive = small, poorly fitted or top-dose-only effect, or another doubt; inactive = no such curve, though single readings can be large or run the other way.

SMILES	NS1 function inh	Shiga toxin inh	Pf growth 48h	Pf growth 96h	Cycloheximide cs
CCc1ccc2nc(N(CCCN(C)C)C(=O)c3ccc(C(=O)c4ccccc4)cc3)sc2c1	-54%	-7	u	15µM*	-4
Cc1ccnc(SCC(=O)c2ccc(Br)s2)n1	x	37	36%	6%	36*
Cc1cc(C)cc(C(=O)N2CCN(c3ccccn3)CC2)c1	-3%	-6	6%	12µM*	1
O=S1(=O)NC2c3ccccc3CC2O1 (stereo not given)	-4%	-2	60%	-27%	4
Cc1cc(=O)cc(C)n1-c1ccccc1Br	2%	1	9%	u	-2
Cc1ccccc1NC(=O)NCCCCc1ccccc1	-43%	39*	u	-91%	3
CCCCNC(=S)N(C)/N=C/c1c(C)[nH]c2ccccc12	-2%	-8	u	12µM*	-5
CCn1c(SCc2nc3ccccc3c(=O)[nH]2)nc2ccccc2c1=O	-6%	13	u	x	2
CCN(C(=O)CN1C(=O)NC(c2ccccc2)(c2ccc(C)c(C)c2)C1=O)C1CCCCC1 (stereo not given)	x	x	6.6µM*	3.3µM*	x
CC(C)C[C@H]1CN=C(N(C)C)N1CC1CCCCCC1	x	x	4.1µM*	u	x
C[C@@H](CS(=O)(=O)Cc1ccccc1)C(N)=O	-3%	x	x	x	x
CNC(=O)c1c(NC(=O)C2=COCCO2)sc(C)c1C	x	x	-9%	-3%	x
COc1ccc(CC(=O)NCCN2CCCC2)cc1	-2%	30	74%	63%	19
Cc1csc(N/N=C\c2cccnc2)n1	x	91*	-10%	19%	58*
CCOC(=O)C1=CN(CC2CCCO2)C=C(C(=O)OCC)C1c1ccccc1C(F)(F)F (stereo not given)	-4%	-6	8.3µM*	u	-6
COc1ccc(-c2cc(C(=O)N3CCOCC3)no2)cc1OC	1%	129*	88%	1.3µM*	29*
Cc1cccc(-n2ncc3c(Nc4c(C)n(C)n(-c5ccccc5)c4=O)ncnc32)c1	0%	-12	u	176%	-1
O=S(=O)(O)c1cccc(N=Nc2c(O)ccc3ccccc23)c1	2%	-6	u	10µM*	-2
CC(C)(C)C1CCC(=NNc2nc3ccccc3[nH]2)CC1 (stereo not given)	x	68*	u	u	37*
CC(C)COc1ccc(C(=O)NNC(=O)c2ccc(=O)[nH]c2)cc1	x	x	3%	28%	x
O=C(c1ccccc1)N1N=C(c2ccccc2O)CC1c1ccccc1 (stereo not given)	-1%	-4	5.9µM*	u	-3
O=C(CN1CCN(C(=O)c2ccco2)CC1)Nc1cccc(S(=O)(=O)N2CCCC2)c1	x	x	u	10µM*	x
CC(=O)Oc1ccc(C2OC(=O)c3ccccc3N2C(C)=O)cc1 (stereo not given)	-9%	-12	x	-8%	-1
COc1ccc(C2=NOC(C(=O)NCc3ccc(F)cc3)C2)cc1OC (stereo not given)	1%	-5	-28%	2.3µM*	-5
CC(C)(C)NC(=O)NC(=O)COc1ccccc1C#N	2%	+	144%	85%	66*
SMILES	NS1 function inh	Shiga toxin inh	Pf growth 48h	Pf growth 96h	Cycloheximide cs
Nc1nc(CN2CCN(c3ccccc3F)CC2)nc(Nc2ccccc2)n1	-8%	11	u	u	-3
CN(C(=O)COc1ccc(Br)cc1Cl)C1CCCCC1	-4%	53*	-3%	-1%	24*
CC(C)CC1NC(=O)N(CC(=O)Nc2cccc(Br)c2)C1=O (stereo not given)	x	x	-29%	13%	x
Cc1ccc(C2=NO[C@@](CC(=O)O)(C(=O)Nc3ccc4c(c3)OCCO4)C2)cc1	-2%	117*	32%	8%	129*
CC(C)C1N=C2c3ccccc3N=C(SCc3cc(=O)n4cc(Cl)ccc4n3)N2C1=O (stereo not given)	-7%	-21	1%	u	12
COc1ccc(OC)c(C(=O)c2coc3ccc(OCC(=O)O)cc23)c1	0%	-1	x	115%	-5
Cc1ccc(NC(=O)Nc2cccs2)nc1	8%	94*	128%	x	38*
COCCCNC(=O)c1oc2ccc(S(=O)(=O)N3CCOCC3)cc2c1C	16%	-9	-9%	43%	-1
COc1ccc(CNC(=O)CCC(=O)Nc2cccnc2)cc1	19%	-9	0%	14%	-2
